From the supplement of paper PMC3545927
The list shows a part of the results. The true hit rate is not given.

Target: furin, P09958
Assay: furin cleavage Z-score vs untreated control; higher = more cleavage, active = 3.5 or more, inactive = 1 or less, 8 variable residues between constant flanks
Method: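 Multiplexed peptide-cDNA fusion cleavage assay. 8-mer variable peptides flanked by constant Cys-Ala (N-term) and Ala-Gly-Asn-Ala-Ser-Ala-Ser-Ala (C-term) and conjugated to a cDNA oligonucleotide were bead-immobilised via the N-terminus. They were treated with purified furin at a 1:10 enzyme:substrate ratio in 50 mM HEPES pH 7.5, 1 mM CaCl2, 100 mM NaCl for 7.5, 15 or 30 min. Released cDNA was counted by next-generation sequencing, and log counts versus no-furin controls were lowess-adjusted and converted to robust Z-scores.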

Sequence of furin, P09958 (P09958 whole entry): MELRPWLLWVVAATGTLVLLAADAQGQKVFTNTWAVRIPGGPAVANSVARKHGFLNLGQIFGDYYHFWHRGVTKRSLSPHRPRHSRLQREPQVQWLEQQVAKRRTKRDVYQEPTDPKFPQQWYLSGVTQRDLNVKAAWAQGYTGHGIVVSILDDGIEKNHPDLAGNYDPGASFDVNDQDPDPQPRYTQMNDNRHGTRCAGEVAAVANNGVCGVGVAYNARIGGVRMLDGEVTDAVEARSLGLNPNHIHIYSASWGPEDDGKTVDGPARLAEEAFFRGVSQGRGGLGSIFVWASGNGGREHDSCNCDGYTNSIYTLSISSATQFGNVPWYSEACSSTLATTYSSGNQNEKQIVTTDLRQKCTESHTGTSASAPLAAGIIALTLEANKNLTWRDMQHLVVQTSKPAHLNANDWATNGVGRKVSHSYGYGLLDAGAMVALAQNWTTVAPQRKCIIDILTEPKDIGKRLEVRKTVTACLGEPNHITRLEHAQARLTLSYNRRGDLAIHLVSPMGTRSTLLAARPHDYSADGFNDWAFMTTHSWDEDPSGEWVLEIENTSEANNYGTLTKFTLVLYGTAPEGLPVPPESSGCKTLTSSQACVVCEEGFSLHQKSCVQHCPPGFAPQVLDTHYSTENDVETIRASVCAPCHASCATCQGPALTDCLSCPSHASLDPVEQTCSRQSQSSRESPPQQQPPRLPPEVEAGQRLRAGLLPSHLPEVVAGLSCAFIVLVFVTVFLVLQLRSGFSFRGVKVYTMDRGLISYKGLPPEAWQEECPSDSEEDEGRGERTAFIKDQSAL

Sequence | furin cleavage Z-score (7.5 min) | furin cleavage Z-score (15 min) | furin cleavage Z-score (30 min)
CATRCFDSTVAGNASASA [HC1481] | 1.01 | 0.491 (inactive) | 0.363 (inactive)
CAILQASLLKAGNASASA [HC611] | -0.334 (inactive) | -0.703 (inactive) | -0.0413 (inactive)
CASTPCSACLAGNASASA [HC2560] | 0.847 (inactive) | -0.78 (inactive) | 0.791 (inactive)
CAILEVVTSTAGNASASA [HC2264] | -1.51 (inactive) | -0.366 (inactive) | 0.122 (inactive)
CAMTECSQHLAGNASASA [HC1698] | 0.478 (inactive) | 0.668 (inactive) | 0.28 (inactive)
CAVTCCSMSYAGNASASA [HC2018] | 0.12 (inactive) | -1.47 (inactive) | -1.48 (inactive)
CANAEDVVCCAGNASASA [HC1367] | -0.652 (inactive) | -1.38 (inactive) | -0.581 (inactive)
CANCSIYPGHAGNASASA [HC313] | 0.763 (inactive) | -0.054 (inactive) | 0.871 (inactive)
CAVVNRKARFAGNASASA [FS-208] | 6.98 (active) | 8.16 (active) | 8.51 (active)
CAIDRRIARFAGNASASA [FS-539] | 1.87 | 1.35 | 3.96 (active)
CANCSRKRRTAGNASASA [FS-551] | 9.83 (active) | 9.81 (active) | 7.5 (active)
CANCSREARGAGNASASA [FS-832] | -1.13 (inactive) | -0.942 (inactive) | -0.54 (inactive)
CAPGSRKRRTAGNASASA [FS-1147] | 11.2 (active) | 13.8 (active) | 9.92 (active)
CAISERQARFAGNASASA [FS-171] | 0.813 (inactive) | -0.669 (inactive) | 1.86
CAIDTLTCGFAGNASASA [HC222] | 0.261 (inactive) | -0.013 (inactive) | 0.099 (inactive)
CASTPCSMHLAGNASASA [HC2526] | 0.123 (inactive) | 0.577 (inactive) | 0.242 (inactive)

Sequence | furin cleavage Z-score (7.5 min) | furin cleavage Z-score (15 min) | furin cleavage Z-score (30 min)
CAVHGCPLPPAGNASASA [HC1316] | -0.297 (inactive) | 0.367 (inactive) | 0.0305 (inactive)
CAEEECSQHLAGNASASA [HC1672] | 0.0201 (inactive) | 1.31 | 0.995 (inactive)
CAGDRVYIHPAGNASASA [EK2] | -0.225 (inactive) | -0.247 (inactive) | -0.383 (inactive)
CAMEHCSQHLAGNASASA [HC1715] | -0.776 (inactive) | -0.0908 (inactive) | 0.617 (inactive)
CAHPDATYSRAGNASASA [HC455] | -0.242 (inactive) | -1.51 (inactive) | -2.12 (inactive)
CAQRSRQKKTAGNASASA [FS-1392] | -1.4 (inactive) | -0.885 (inactive) | 0.286 (inactive)
CAHHNLVYSTAGNASASA [HC1387] | 0.206 (inactive) | 0.355 (inactive) | 0.257 (inactive)
CATRSRRGRFAGNASASA [FS-204] | 2.71 | 5.35 (active) | 4.64 (active)
CASWNRVARTAGNASASA [FS-199] | 4.98 (active) | 4.02 (active) | 5.03 (active)
CAQWIRVKRTAGNASASA [FS-372] | 10 (active) | 8.77 (active) | 8.64 (active)
CALWSRYGRFAGNASASA [FS-1034] | 0.532 (inactive) | 1.92 | -0.157 (inactive)
CAMPRRRGRFAGNASASA [FS-1037] | -0.497 (inactive) | 1.44 | 2.55
CAPMSRGDRFAGNASASA [FS-701] | -0.701 (inactive) | -0.0648 (inactive) | 0.556 (inactive)
CAPWITPRCLAGNASASA [HC461] | 1.9 | 1.18 | 0.0858 (inactive)
CAPGSRKARFAGNASASA [FS-280] | 7.61 (active) | 8.81 (active) | 9.66 (active)
CASWTGALVTAGNASASA [HC1373] | 1.05 | 1.42 | 0.57 (inactive)
